# Laboratory results published in PubChem BioAssay (NCATS).
# “And” between values parts separate entries of the source, which are not always exact repeats. Identical values can stand only once. Results filed as inconclusive are left out. Entries that show only a call come without a potency. Unmarked numbers belong to inactive results. The source made the active and inactive calls. The call rests on the fitted dose curve; in most records, active means well fitted curve in the direction sought with a large enough effect; inconclusive means small, poorly fitted or top-dose-only effect, or another doubt; inactive means no such curve, though single readings can be large; an effect the other way counts as inactive or inconclusive.
# What was measured:
# [1] = P-glycoprotein substrates identified in KB-3-1 adenocarcinoma cell line, qHTS therapeutic library screen (AID 1346986); further: nearly all actives have a fitted effect of over 60% in size;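 further: potency is for cytotoxicity meaning loss of cell viability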
# Summary of the method: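 Cells seeded 500/well in DMEM/10% FCS; compounds pinned in dose-response; 72 h incubation; CellTiter-Glo added, 5 min, luminescence. KB-8-5-11 run ±tariquidar to test reversal of P-gp resistance.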
# [2] = P-glycoprotein substrates identified in KB-8-5-11 adenocarcinoma cell line, qHTS therapeutic library screen (AID 1346987); further: nearly all actives have a fitted effect of over 65% in size; on activity change, negative = cytotoxicity: series mostly up to about 44 µM
# Summary of the method: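 Steps: plate 500 KB-8-5-11 cells/well in DMEM + 10% FCS (colchicine removed); pin compounds in dose-response; incubate 72 h, 37 degree C, 5% CO2; add CellTiter-Glo, 5 min; read luminescence.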
# Potency means the concentration at half of the fitted maximal effect.
smiles,measurement,setting,value
Cc1c2cc(c(C(=O)O)c1C)OC1OC(C(O)C(O)C1O)C(O)C(O)C1OC(O2)C(O)C(O)C1O (centres undefined),Potency,[1],inactive
same,Potency,[2],inactive
C[C@H](Nc1ncnc2nc[nH]c12)c1cc2ccc(F)cc2nc1-c1ccccn1,Potency,[1],inactive
same,Potency,[2],inactive
COc1cc2ncnc(Nc3cccc(O)c3)c2cc1OC,Potency,[1],inactive
same,Potency,[2],inactive
OC[C@H]1O[C@@H](OCCc2ccccc2)[C@H](O[C@@H]2OC[C@](O)(CO)[C@H]2O)[C@@H](O)[C@@H]1O,Potency,[1],inactive
same,Potency,[2],inactive
COc1cc2c(c(OC)c1CC=C(C)C)C[C@H](c1ccc(O)cc1O)CO2,Potency,[1],inactive
same,Potency,[2],inactive
CC(C)c1ccc(CO)cc1O[C@@H]1O[C@H](CO)[C@@H](O)[C@H](O)[C@H]1O,Potency,[1],inactive
same,Potency,[2],inactive
C[C@@H]1O[C@@H](O[C@H]2[C@H](O[C@H]3CC[C@@]4(C)C(CC[C@]5(C)C4CC=C4[C@@H]6CC(C)(C)CC[C@]6(C(=O)O[C@@H]6OC[C@H](O)[C@H](O)[C@H]6O[C@@H]6O[C@@H](C)[C@H](O[C@@H]7O[C@H](CO)[C@@H](O)[C@H](O)[C@H]7O)[C@H](O)[C@H]6O)[C@H](O)C[C@]45C)C3(C)C)O[C@H](CO)[C@@H](O[C@@H]3OC[C@@H](O)[C@H](O)[C@H]3O)[C@@H]2O)[C@H](O)[C@H](O)[C@H]1O (some centres undefined),outcome,[1],inactive [at 9.29 µM]
same,outcome,[2],inactive [at 9.29 µM]
O=C(NOCC(O)CO)c1ccc(F)c(F)c1Nc1ccc(I)cc1F (centres undefined),Potency,[1],inactive
same,Potency,[2],inactive
CCNC(=O)Nc1ccc(-c2nc3c(c(N4CCOC[C@@H]4C)n2)CCN(c2ncccn2)C3)cc1,Potency,[1],58 nM (active)
same,Potency,[2],259 nM (active)
C[C@H](NC(c1cccc2[nH]c(=O)c(=O)[nH]c12)P(=O)(O)O)c1ccc(Br)cc1 (some centres undefined),Potency,[1],inactive
same,Potency,[2],inactive
CC1CCN(C(=O)CC#N)CC1N(C)c1ncnc2[nH]ccc12 (centres undefined),Potency,[1],inactive
same,Potency,[2],inactive
CC1(C)CC[C@]2(C(=O)O)CC[C@]3(C)C(=CCC4[C@@]5(C)CC[C@H](O[C@@H]6O[C@H](C(=O)O)[C@@H](O[C@@H]7OC[C@@H](O)[C@H](O)[C@H]7O)[C@H](O)[C@H]6O)C(C)(C)C5CC[C@]43C)C2C1O (some centres undefined),Potency,[1],inactive
same,Potency,[2],inactive
O=C1NC(=O)C(c2cn(-c3ccccc3)nc2-c2ccc(F)cc2)N1 (centres undefined),Potency,[1],inactive
same,Potency,[2],inactive
CC1OC(OC2C(C)OC(OC3C(OC(=O)C45CCC(C)(C)CC4C4=CCC6C7(C)CCC(OC8OC(C(=O)O)C(O)C(O)C8OC8OC(CO)C(O)C(OC9OC(C)C(O)C(O)C9O)C8O)C(C)(CO)C7CCC6(C)C4(C)CC5)OC(CO)C(O)C3O)C(O)C2O)C(O)C(O)C1O (centres undefined),outcome,[1],inactive [at 9.29 µM]
same,"activity change, negative = cytotoxicity",[2],1.71% [at 9.29 µM]
CC(O)(CC(=O)O)CC(=O)OCc1ccc(O[C@@H]2O[C@H](CO)[C@@H](O)[C@H](O)[C@H]2O)cc1 (some centres undefined),Potency,[1],inactive
same,Potency,[2],inactive
CC1CC(O)C2(OC1=O)OC1C(O)C3C4CCC5CC(OC6OC(CO)C(O)C(O)C6OC6OC(C)C(O)C(O)C6O)CCC5(C)C4CCC3(C)C1C2C (centres undefined),Potency,[1],inactive
same,Potency,[2],inactive
O=C1NC(Cc2c[nH]c3ccccc23)C(=O)NC1Cc1c[nH]c2ccccc12 (centres undefined),Potency,[1],inactive
same,Potency,[2],inactive
CC1(C)CCC2(C(=O)OC3OCC(O)C(O)C3O)CCC3(C)C(=CCC4C5(C)CC(O)C(OC6OC(COC7OCC(O)C(O)C7O)C(O)C(O)C6O)C(C)(C)C5CCC43C)C2C1 (centres undefined),outcome,[1],inactive [at 9.29 µM]
same,outcome,[2],inactive [at 9.29 µM]
C=C1C(O)CC2C(C(=O)O)=COC(O[C@@H]3O[C@H](COC(=O)/C=C/c4ccc(O)cc4)[C@@H](O)[C@H](O)[C@H]3O)C12 (some centres undefined),Potency,[1],inactive
same,Potency,[2],inactive
O=C(Nc1ccn[nH]1)c1c(F)cccc1F,Potency,[1],inactive
same,Potency,[2],inactive
COc1cc(Nc2nc3ccccc3nc2NS(=O)(=O)c2ccc(NC(=O)c3ccc(OC)c(C)c3)cc2)cc(OC)c1,Potency,[1],inactive
same,Potency,[2],inactive
CC(=O)C12OC(C)(C)OC1CC1C3CCC4=CC(=O)C=CC4(C)C3(F)C(O)CC12C (centres undefined),Potency,[1],inactive
same,Potency,[2],inactive
CC1(C)CCCC2(C)C1C(O)C=C(CO)C2(O)CO (centres undefined),Potency,[1],inactive
same,Potency,[2],inactive
CN[C@H](CC(C)C)C(=O)N[C@H]1C(=O)N[C@@H](CC(N)=O)C(=O)N[C@H]2C(=O)N[C@H]3C(=O)N[C@H](C(=O)N[C@H](C(=O)O)c4cc(O)cc(O)c4-c4cc3ccc4O)[C@H](O[C@H]3C[C@](C)(N)[C@@H](O)[C@H](C)O3)c3ccc(c(Cl)c3)Oc3cc2cc(c3O[C@@H]2O[C@H](CO)[C@@H](O)[C@H](O)[C@H]2O[C@H]2C[C@](C)(NCc3ccc(-c4ccc(Cl)cc4)cc3)[C@@H](O)[C@H](C)O2)Oc2ccc(cc2Cl)[C@H]1O,Potency,[1],inactive
same,Potency,[2],inactive
O=C1NC2CCc3nc4ccccc4c(=O)n3C2=Nc2ccccc21 (centres undefined),Potency,[1],inactive
same,Potency,[2],inactive
CC1=C2C(O)C(=O)OC(c3ccoc3)C2(C)CCC1O (centres undefined),Potency,[1],inactive
same,Potency,[2],inactive
C=C(C)C1CCC2(C(=O)O[C@@H]3O[C@H](CO[C@@H]4O[C@H](CO)[C@@H](O)[C@H](O)[C@H]4O)[C@@H](O)[C@H](O[C@@H]4O[C@@H](C)[C@H](O)[C@@H](O)[C@H]4O)[C@H]3O)CCC3(C(=O)O)C(CCC4C5(C)CCC(O)C(C)(C)C5CCC43C)C12 (some centres undefined),outcome,[1],inactive [at 9.29 µM]
same,outcome,[2],inactive [at 9.29 µM]
C[C@H]1CC[C@@H]2N(C1)C[C@@H]1[C@H]([C@@H](O)[C@H](O)[C@]3(O)[C@H]1C[C@@]14OC5(O)[C@@H](C[C@@H](O)[C@@H]31)[C@]4(C)CC[C@@H]5O)[C@]2(C)O,Potency,[1],inactive
same,Potency,[2],inactive
CC(C)(O[C@@H]1O[C@H](CO)[C@@H](O)[C@H](O)[C@H]1O)C(OC(=O)/C=C\c1ccc(O)cc1)C(=O)OCc1ccc(O[C@@H]2O[C@H](CO)[C@@H](O)[C@H](O)[C@H]2O)cc1 (some centres undefined),Potency,[1],inactive
same,Potency,[2],inactive
C=C1C(=O)OC2CC(C)=C(C(C)CCCO)C(O)C12 (centres undefined),Potency,[1],inactive
same,Potency,[2],inactive
CC12CCC3c4ccc(OC5OC(C(=O)O)C(O)C(O)C5O)cc4CCC3C1CCC2O (centres undefined),Potency,[1],inactive
same,Potency,[2],inactive
CC(=O)OC[C@H]1O[C@H](O[C@]2(CO)O[C@H](CO)[C@@H](OC(=O)/C=C/c3ccccc3)[C@@H]2O)[C@H](O)[C@@H](O)[C@@H]1O,Potency,[1],inactive
same,Potency,[2],inactive
C[C@@H]1C[C@H]2O[C@@H]2/C=C\C=C\C(=O)Cc2c(Cl)c(O)cc(O)c2C(=O)O1,Potency,[1],2860 nM (active)
same,Potency,[2],438 nM (active) and 5.7 µM (active)
CC(=O)O[C@@H]1[C@@H](O)[C@H](O[C@H]2CC[C@]34C[C@]35CC[C@]3(C)[C@@H]([C@@]6(C)CC[C@@H](C(C)(C)O)O6)[C@@H](O)C[C@@]3(C)[C@@H]5C[C@H](O[C@@H]3O[C@H](CO)[C@@H](O)[C@H](O)[C@H]3O)[C@H]4C2(C)C)OC[C@H]1O,Potency,[1],inactive
same,Potency,[2],inactive
C=C(C(=O)O)C1CCC2(C)CCC(O)C(=C)C2C1 (centres undefined),Potency,[1],inactive
same,Potency,[2],inactive
CC1(C)CC[C@]2(C(=O)O[C@@H]3O[C@H](CO[C@@H]4O[C@H](CO)[C@@H](O)[C@H](O)[C@H]4O[C@@H]4O[C@H](CO)[C@@H](O)[C@H](O)[C@H]4O)[C@@H](O)[C@H](O[C@@H]4O[C@H](CO)[C@@H](O)[C@H](O)[C@H]4O)[C@H]3O)CC[C@]3(C)C(=CCC4[C@@]5(C)CC[C@@H](O)[C@@](C)(C(=O)O[C@@H]6O[C@H](CO)[C@@H](O)[C@H](O)[C@H]6O)C5CC[C@]43C)[C@@H]2C1 (some centres undefined),outcome,[1],inactive [at 9.29 µM]
same,outcome,[2],inactive [at 9.29 µM]
COC(=O)C1=CO[C@@H](O[C@@H]2O[C@H](CO)[C@@H](O)[C@H](O)[C@H]2O)C2C1C(=O)C[C@H]2C (some centres undefined),Potency,[1],inactive
same,Potency,[2],inactive
CCOc1ccc(NC(=S)N2CCC(C(O)(c3ccccc3)c3ccccc3)CC2)cc1,Potency,[1],inactive
same,Potency,[2],inactive
CC(O)CO[C@@H]1O[C@H](CO)[C@@H](O)[C@H](O)[C@H]1O (some centres undefined),Potency,[1],inactive
same,Potency,[2],inactive
CCn1cc(NC(=S)Nc2cc(Cl)ccc2OC)c(C(N)=O)n1,Potency,[1],inactive
same,Potency,[2],inactive
CC/C=C\CC1C(=O)C=CC1(CCCCCCCC(=O)O)OC(C)=O (centres undefined),Potency,[1],inactive
same,Potency,[2],inactive
COc1cc2c(cc1OC)CC(=O)N(CCCNC[C@H]1Cc3cc(OC)c(OC)cc31)CC2,Potency,[1],inactive
same,Potency,[2],inactive
Cc1cc(OCc2nc(-c3ccccc3Cl)cs2)ccc1OCC(=O)O,Potency,[1],inactive
same,Potency,[2],inactive
COc1cc2occc2c(O[C@@H]2O[C@H](CO)[C@@H](O)[C@H](O)[C@H]2O)c1CCC(=O)O,Potency,[1],inactive
same,Potency,[2],inactive
CC(C)=CCC/C(C)=C/CO[C@@H]1O[C@H](CO)[C@@H](OC(=O)/C=C/c2ccc(O)cc2)[C@H](O[C@@H]2O[C@@H](C)[C@H](O)[C@@H](O)[C@H]2O)[C@H]1O,Potency,[1],inactive
same,Potency,[2],inactive
O=C(O[C@H]1[C@@H]2C=CO[C@@H](O[C@@H]3O[C@H](CO)[C@@H](O)[C@H](O)[C@H]3O)[C@@H]2[C@@]2(CO)O[C@@H]12)c1ccccc1,Potency,[1],inactive
same,Potency,[2],inactive
C=CC(C)(C)C12C=C(OC)C(=O)N3C(C(C)C)C(=O)NC31N(OC)c1ccccc12 (centres undefined),Potency,[1],inactive
same,Potency,[2],inactive
C[C@@H]1N[C@H]2N(C1=O)c1ccccc1[C@@]2(O)C[C@@H]1C(=O)N[C@@H](C)c2nc3ccccc3c(=O)n21,Potency,[1],inactive
same,Potency,[2],inactive
C[C@@H](O)[C@H](NC(=O)c1ccc(C#Cc2ccc(CN3CCOCC3)cc2)cc1)C(=O)NO,Potency,[1],inactive
same,Potency,[2],inactive
C=C[C@H]1C(O[C@@H]2O[C@H](CO)[C@@H](O)[C@H](O)[C@H]2O)OC=C2C(=O)N3CCc4c([nH]c5ccccc45)C3CC21 (some centres undefined),Potency,[1],inactive
same,Potency,[2],inactive
CCCn1c(=O)c2[nH]c(-c3ccc(OCC(=O)O)cc3)nc2n(CCC)c1=O,Potency,[1],inactive
same,Potency,[2],inactive
CNC12CC3C[C@@](C)(C1)C[C@](C)(C3)C2,Potency,[1],inactive
same,Potency,[2],inactive
